# According to publication PMC5540273 (PLoS ONE, 2017):
# System: CSNK1A1
# Conditions: concentration: 1 μM, replicates: in singlicate; n = 1
# 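Note: KINOMEscan kinase panel screen.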
row,Compound,%Inh [%]
1,COc1cc2ncn(-c3cc(OCC4CCCO4)c(C(N)=O)s3)c2cc1OC (centres unmarked) [GSK204607],0
2,C[C@@H]1CCCCN1c1cc(-c2ccc3c(N)n[nH]c3c2)nc(N)n1 [GSK2258759],0
3,COc1ccc(C2=C(Nc3cccc(C(=O)O)c3)C(=O)NC2=O)cc1 [SB-390765],15
4,CCCc1ccc(S(=O)(=O)NC2CCN(c3ccnc(Nc4ccc(F)cc4)n3)C2)cc1 (centres unmarked) [GSK1379715],0
5,O=C(Nc1ccccc1)Nc1cccc(Oc2ccc3nccn3n2)c1,0
6,Cn1ccc2ncnc(Oc3ccc(Nc4nc5ccccc5[nH]4)cc3)c21,0
7,Cc1cccc(-c2cc(Nc3ccncc3)c3ccccc3n2)n1 [GSK223675],0
8,Cc1ccc(NC(=O)Nc2cccc(Cl)c2)cc1-c1ccc(C(=O)Nc2ccncc2)cc1 [GSK1398468],0
9,COc1ccc(CNC(=O)NC2CCN(c3ccnc(Nc4cc(OC)c(OC)c(OC)c4)n3)C2)cc1 (centres unmarked) [GSK1379748],0
10,O=S(=O)(c1ccc(-c2ccnc3[nH]ccc23)cc1)N1CCCC1 [GSK846226],0
11,COc1ccccc1-c1ccc2c(NC(=O)C3CC3)n[nH]c2n1 [SB-711239],10
12,Cl.O=C(Nc1cccc(-c2nn3ncccc3c2-c2ccnc(Nc3cccnc3)n2)c1)c1c(F)cccc1F [GSK312879],0
13,O=C(Nc1n[nH]c2nc(-c3nccs3)c(Br)cc12)C1CCCC1 [SB-742609],25
14,COc1cc(Nc2nccc(N3CCC(NC(=O)Nc4cc(C)ccc4C)C3)n2)cc(OC)c1OC (centres unmarked) [GSK1379762],3
15,CC(=O)Nc1nc2cnc(Nc3cc(NC(=O)c4cccc(CCC#N)c4)ccc3C)nc2s1,23
16,Cc1cc(N2Cc3ccccc3C2)nc(Nc2ccc(S(=O)(=O)N3CCOCC3)cc2)n1.Cl [GSK1669917],0
17,Cc1cccc(-c2nc(C)cc(Nc3ccncc3)n2)n1 [GSK257997],0

row,Compound,%Inh [%]
1,O=c1cc(N2CCOCC2)nc2n(Cc3cccc(Cl)c3Cl)ccn12 [GSK2286295],27
2,Cc1cc(-c2ccc3c(c2)CC[C@@H](N[C@@H](C)c2ccccc2)C3)cnc1N.Cl [GW412617],6
3,COc1ccccc1CNC(=O)c1cc(C(=O)c2ccccc2C)c[nH]1 [GSK364507],0
4,Cc1cccc(-c2nc(Nc3cccc(C(N)=O)c3)c3ccccc3n2)n1 [GW876019],37
5,Cc1csc(-c2nc(Nc3ccncc3)c3ccccc3n2)n1 [GW869640],28
6,CS(=O)(=O)c1ccc(-c2nc3n(c2-c2ccncc2)CCC3)cc1 [SKF-105942],0
7,Nc1ncnc2[nH]c(-c3ccccc3)nc12 [AH5015],0
8,Cc1cccc(-c2nc(Nc3ccncc3)c3ccccc3n2)n1 [GW855857],46
9,COC(=O)c1c(-c2ccccc2)c2cc(OC)ccc2c(=O)n1Cc1ccccc1,9
10,Cc1c(Cn2ccn3c(=O)cc(N4CCOCC4)nc23)cccc1C(F)(F)F [GSK2289044],33
11,COc1ccc(Nc2nccc(-c3cccc(NC(=O)c4cc5cc(F)ccc5[nH]4)c3)n2)cc1 [GSK1229782],0
12,O=C(O)COc1ncnc2cc(-c3ccc4[nH]ncc4c3)sc12,33
13,Cc1ccc(-c2cc(-c3c[nH]nc3-c3ccccn3)ccn2)cc1 [GW684088],21
14,Cc1c(O)cccc1Nc1ccnc2ccc(C(F)(F)F)cc12.Cl [GW466413],0
15,CS(=O)(=O)c1ccc(-c2c(-c3ncn[nH]3)sc(N3CCOCC3)c2C#N)cc1,48
16,Fc1cccc(COc2nnc(-c3ccc4c(c3)CCO4)o2)c1,0
17,COc1cc2ncnc(Nc3ccc4nc(-c5ccccc5)[nH]c4c3)c2cc1OC.Cl [GW282450],0

# System: CSNK1D
# Conditions: concentration: 1 μM, replicates: in singlicate; n = 1
row,Compound,%Inh [%]
1,COc1cc2ncn(-c3cc(OCC4CCCO4)c(C(N)=O)s3)c2cc1OC (centres unmarked) [GSK204607],8
2,C[C@@H]1CCCCN1c1cc(-c2ccc3c(N)n[nH]c3c2)nc(N)n1 [GSK2258759],39
3,COc1ccc(C2=C(Nc3cccc(C(=O)O)c3)C(=O)NC2=O)cc1 [SB-390765],14
4,CCCc1ccc(S(=O)(=O)NC2CCN(c3ccnc(Nc4ccc(F)cc4)n3)C2)cc1 (centres unmarked) [GSK1379715],0
5,O=C(Nc1ccccc1)Nc1cccc(Oc2ccc3nccn3n2)c1,0
6,Cn1ccc2ncnc(Oc3ccc(Nc4nc5ccccc5[nH]4)cc3)c21,0
7,Cc1cccc(-c2cc(Nc3ccncc3)c3ccccc3n2)n1 [GSK223675],14
8,Cc1ccc(NC(=O)Nc2cccc(Cl)c2)cc1-c1ccc(C(=O)Nc2ccncc2)cc1 [GSK1398468],57
9,COc1ccc(CNC(=O)NC2CCN(c3ccnc(Nc4cc(OC)c(OC)c(OC)c4)n3)C2)cc1 (centres unmarked) [GSK1379748],0
10,O=S(=O)(c1ccc(-c2ccnc3[nH]ccc23)cc1)N1CCCC1 [GSK846226],7
11,COc1ccccc1-c1ccc2c(NC(=O)C3CC3)n[nH]c2n1 [SB-711239],0
12,Cl.O=C(Nc1cccc(-c2nn3ncccc3c2-c2ccnc(Nc3cccnc3)n2)c1)c1c(F)cccc1F [GSK312879],15
13,O=C(Nc1n[nH]c2nc(-c3nccs3)c(Br)cc12)C1CCCC1 [SB-742609],42
14,COc1cc(Nc2nccc(N3CCC(NC(=O)Nc4cc(C)ccc4C)C3)n2)cc(OC)c1OC (centres unmarked) [GSK1379762],0
15,CC(=O)Nc1nc2cnc(Nc3cc(NC(=O)c4cccc(CCC#N)c4)ccc3C)nc2s1,3
16,Cc1cc(N2Cc3ccccc3C2)nc(Nc2ccc(S(=O)(=O)N3CCOCC3)cc2)n1.Cl [GSK1669917],0
17,Cc1cccc(-c2nc(C)cc(Nc3ccncc3)n2)n1 [GSK257997],43

row,Compound,%Inh [%]
1,O=c1cc(N2CCOCC2)nc2n(Cc3cccc(Cl)c3Cl)ccn12 [GSK2286295],26
2,Cc1cc(-c2ccc3c(c2)CC[C@@H](N[C@@H](C)c2ccccc2)C3)cnc1N.Cl [GW412617],35
3,COc1ccccc1CNC(=O)c1cc(C(=O)c2ccccc2C)c[nH]1 [GSK364507],28
4,Cc1cccc(-c2nc(Nc3cccc(C(N)=O)c3)c3ccccc3n2)n1 [GW876019],8
5,Cc1csc(-c2nc(Nc3ccncc3)c3ccccc3n2)n1 [GW869640],46
6,CS(=O)(=O)c1ccc(-c2nc3n(c2-c2ccncc2)CCC3)cc1 [SKF-105942],6
7,Nc1ncnc2[nH]c(-c3ccccc3)nc12 [AH5015],21
8,Cc1cccc(-c2nc(Nc3ccncc3)c3ccccc3n2)n1 [GW855857],73
9,COC(=O)c1c(-c2ccccc2)c2cc(OC)ccc2c(=O)n1Cc1ccccc1,0
10,Cc1c(Cn2ccn3c(=O)cc(N4CCOCC4)nc23)cccc1C(F)(F)F [GSK2289044],6
11,COc1ccc(Nc2nccc(-c3cccc(NC(=O)c4cc5cc(F)ccc5[nH]4)c3)n2)cc1 [GSK1229782],37
12,O=C(O)COc1ncnc2cc(-c3ccc4[nH]ncc4c3)sc12,0
13,Cc1ccc(-c2cc(-c3c[nH]nc3-c3ccccn3)ccn2)cc1 [GW684088],26
14,Cc1c(O)cccc1Nc1ccnc2ccc(C(F)(F)F)cc12.Cl [GW466413],0
15,CS(=O)(=O)c1ccc(-c2c(-c3ncn[nH]3)sc(N3CCOCC3)c2C#N)cc1,0
16,Fc1cccc(COc2nnc(-c3ccc4c(c3)CCO4)o2)c1,0
17,COc1cc2ncnc(Nc3ccc4nc(-c5ccccc5)[nH]c4c3)c2cc1OC.Cl [GW282450],6
